Experimental data published in PubChem BioAssay (NCATS).
Where “and” joins values, the source holds several entries; their conditions need not be identical. Identical values can stand only once. Results filed as inconclusive are left out. Calls of active or inactive are those of the source. Unless noted, calls follow the shape of the dose curve; as a rule, active = well fitted curve in the direction sought with a large enough effect; inconclusive = small, poorly fitted or top-dose-only effect, or another doubt; inactive = no such curve, though single readings can be large; an effect the other way counts as inactive or inconclusive.

Assays:
[1] = qHTS assay for small molecule disruptors of the mitochondrial membrane potential - 1 hr assay (AID 651754; calls by dose curve; also: % is scaled to controls: 0 for no effect and ±100 for the full control effect; nearly all actives have a fitted effect of over 35% in size)
Procedure, shortened: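 HepG2, 2,000 cells/well, overnight attachment; cpd or DMSO 1 hr, 37C/5% CO2; Mito-MPS dye 30 min, 37C; fluorescence monomer (490/535) and aggregate (540/590).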

[2] = qHTS assay for small molecule disruptors of the mitochondrial membrane potential - 5 hr assay (AID 651755; calls by dose curve; also: % is scaled to controls: 0 for no effect and ±100 for the full control effect; nearly all actives have a fitted effect of over 40% in size)
Procedure, shortened: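 HepG2 cells (2,000/well), attached overnight, exposed to compound 5 hr at 37C, then Mito-MPS dye 30 min. Fluorescence read for monomers (490/535 nm) and aggregates (540/590 nm).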

[3] = target: Tumor necrosis factor (Homo sapiens) (UniProt P01375); experiment: qHTS assay to identify small molecules that stimulate Tumor Necrosis Factor-alpha (TNF-alpha) secretion (AID 651757; active = well fitted curve in the direction sought with a large enough effect in the signal ratio; the % refers to the signal ratio; also: 0% is about no effect)
Procedure, shortened: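 Read-out is HTRF, a TR-FRET sandwich of cryptate- and XL665-labeled anti-TNF-alpha antibodies detecting cytokine secreted by THP-1 cells. Cells had been incubated with test compounds at 37 C for 17 hrs beforehand.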

[4] = qHTS assay to identify small molecules that stimulate interleukin-8 (IL-8) secretion (AID 651758; active = well fitted activation curve with a large enough effect in the signal ratio; the % refers to the signal ratio; also: 0% is about no effect)
Procedure, shortened: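 THP-1 cells (2000/well) exposed to compound 16 h at 37 C; secreted IL-8 then detected by HTRF with cryptate- and XL665-labelled anti-IL-8 antibody pair after 1-3 h at room temperature.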

[5] = qHTS assay for environmental chemicals that activate the Aryl hydrocarbon Receptor (AhR) signaling pathway (AID 651777); conditions: 1A2-DRE human hepatoma cells, luciferase, 24 h; activation: hits give high values; also: % of control where 0% means no effect; nearly all actives have a fitted effect of over 15% in size
Procedure, shortened: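 Quantitative HTS in stably transfected human liver-derived cells whose luciferase gene sits downstream of the CYP1A2 promoter and dioxin response element. After 24 hr exposure at 37 C, One-Glo luminescence was measured.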

[6] = target: Peroxisome proliferator-activated receptor alpha (Homo sapiens) (UniProt Q07869); experiment: qHTS assay for small molecule agonists of the peroxisome proliferator-activated receptor alpha (PPARalpha) signaling pathway (AID 651778); conditions: PathHunter PPARalpha complementation, chemiluminescence, 6 h; hits give high values; also: % of control where 0% means no effect
Procedure, shortened: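 Enzyme-fragment complementation assay in which ligand-bound PPARalpha translocates and forms an active enzyme that generates chemiluminescence. Cells were plated overnight, exposed to compound for 6 hr at 37 C, and then given detection reagent for 60 min at room temperature.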

[7] = target: Nuclear receptor ROR-gamma (Homo sapiens) (UniProt P51449); experiment: qHTS assay for small molecule antagonists of the retinoid-related orphan receptor gamma (ROR-gamma) signaling pathway (AID 651802);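 also: luciferase reporter luminescence driven by ROR response element; series mostly up to about 92 µM; % is scaled to controls: 0 for no effect and ±100 for the full control effect; nearly all actives have a fitted effect of over 60% in size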
Procedure, shortened: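 CHO, TET-inducible ROR + RORE-LUC reporter, 1536-well qHTS. Compound pinned, doxycycline added, 16hr 37C/5% CO2. ONE-Glo, 30 min RT, luminescence; signal drop scored as antagonism.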

[8] = qHTS assay for small molecule agonists of the antioxidant response element (ARE) signaling pathway measured by Nrf2-dependant transcriptional activity (AID 720636; active = well fitted curve in the direction sought with a large enough effect in the repeat runs; an effect the other way counts as inactive or inconclusive; also: % of control where 0% means no effect)
Procedure, shortened: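 Quantitative HTS format in HepG2 cells stably expressing an ARE-luciferase reporter; 16 hr compound treatment at 37 C, luciferase signal detected with ONE-Glo.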

[9] = qHTS assay for small molecule antagonists of the retinoid-related orphan receptor gamma (ROR-gamma) signaling pathway - cell viability counter screen (AID 720652; active = well fitted curve in the direction sought with a large enough effect in the repeat runs; an effect the other way counts as inactive or inconclusive;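 also: series mostly up to about 92 µM; compound exposure lasted 16 hr before ATP read; % is scaled to controls: 0 for no effect and ±100 for the full control effect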)
Procedure, shortened: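 Luminescence from CellTiter-Glo after 30 min at room temperature reported cellular ATP as the cytotoxicity measure. Cells were the CHO reporter line with doxycycline-induced ROR-gamma expression, exposed to compound for 16 hr at 37 C.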

[10] = qHTS assay for small molecule agonists of the antioxidant response element (ARE) signaling pathway measured by Nrf2-dependant transcriptional activity - cell viability counter screen (AID 720653; active = well fitted curve in the direction sought with a large enough effect in the repeat runs; an effect the other way counts as inactive or inconclusive; also: % is scaled to controls: 0 for no effect and ±100 for the full control effect); conditions: ARE-bla HepG2 viability, CellTiter-Glo ATP luminescence, 16 h; hits give low values
Procedure, shortened: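 ARE-bla HepG2 cells treated with compounds for 16 h at 37C; this counter screen measures viability as intracellular ATP by CellTiter-Glo luminescence after 30 min at room temperature.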

[11] = qHTS assay for cell viability of HEK293 cells (AID 743288); conditions: ATP luminescence (CellTiter-Glo), 18 h, hits give low values; also: % is scaled to controls: 0 for no effect and ±100 for the full control effect; nearly all actives have a fitted effect of over 50% in size
Procedure, shortened: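 HEK293 parental, 2,000 cells/well; ≥5 h pre-incubation 37 C; pintool compound addition; 18 h, 37 C; CellTiter-Glo 30 min RT; luminescence read.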

[12] = qHTS assay for cell viability of the p53RE-bla HCT-116 cell line (AID 743292); also: % is scaled to controls: 0 for no effect and ±100 for the full control effect; nearly all actives have a fitted effect of over 55% in size
Procedure, shortened: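 Viability of compound-treated p53RE-bla HCT-116 cells is taken from ATP-dependent luciferase luminescence. Treatment lasts 16 h at 37 C after a 5 h settling period; detection follows 30 min at room temperature.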

[13] = target: Nuclear receptor subfamily 1 group I member 2 (Rattus norvegicus) (UniProt Q9R1A7); experiment: qHTS assay for small molecule activators of the rat pregnane X receptor (rPXR) signaling pathway (AID 651751; call rule not given here; also: 0% is about no effect); conditions: rPXR reporter cells, luciferase (One-Glo), 24 h
[14] = qHTS assay for small molecule activators of the human pregnane X receptor (PXR) signaling pathway (AID 720659; call rule not given here; also: 0% is about no effect)

Chain of Nuclear receptor subfamily 1 group I member 2 (Rattus norvegicus) (Q9R1A7 whole entry, looked up): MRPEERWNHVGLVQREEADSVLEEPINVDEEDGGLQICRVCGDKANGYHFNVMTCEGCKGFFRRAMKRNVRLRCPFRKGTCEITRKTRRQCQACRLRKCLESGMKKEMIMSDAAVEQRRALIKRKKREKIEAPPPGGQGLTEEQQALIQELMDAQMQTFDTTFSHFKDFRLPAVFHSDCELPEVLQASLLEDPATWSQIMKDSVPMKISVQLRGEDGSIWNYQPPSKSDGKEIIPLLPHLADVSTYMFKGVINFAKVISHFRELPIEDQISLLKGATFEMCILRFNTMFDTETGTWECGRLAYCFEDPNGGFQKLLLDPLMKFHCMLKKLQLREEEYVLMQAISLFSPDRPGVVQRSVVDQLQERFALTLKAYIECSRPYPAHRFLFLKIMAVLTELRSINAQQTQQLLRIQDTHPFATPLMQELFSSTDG
Chain of Peroxisome proliferator-activated receptor alpha (Homo sapiens) (Q07869 whole entry, looked up, the tested form may be a part): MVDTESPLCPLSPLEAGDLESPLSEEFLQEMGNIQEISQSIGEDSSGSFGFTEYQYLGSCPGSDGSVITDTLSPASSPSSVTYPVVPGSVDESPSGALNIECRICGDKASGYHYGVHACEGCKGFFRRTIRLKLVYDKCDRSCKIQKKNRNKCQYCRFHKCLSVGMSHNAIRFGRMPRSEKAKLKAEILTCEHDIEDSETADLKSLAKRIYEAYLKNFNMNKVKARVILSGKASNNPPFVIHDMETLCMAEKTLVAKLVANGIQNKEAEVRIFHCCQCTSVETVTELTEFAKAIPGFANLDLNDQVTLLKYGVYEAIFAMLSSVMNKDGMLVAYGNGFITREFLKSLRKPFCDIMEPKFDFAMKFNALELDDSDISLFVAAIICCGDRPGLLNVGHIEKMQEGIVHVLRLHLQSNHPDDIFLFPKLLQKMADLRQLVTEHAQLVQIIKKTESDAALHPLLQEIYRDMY
Chain of Tumor necrosis factor (Homo sapiens) (P01375 whole entry, looked up): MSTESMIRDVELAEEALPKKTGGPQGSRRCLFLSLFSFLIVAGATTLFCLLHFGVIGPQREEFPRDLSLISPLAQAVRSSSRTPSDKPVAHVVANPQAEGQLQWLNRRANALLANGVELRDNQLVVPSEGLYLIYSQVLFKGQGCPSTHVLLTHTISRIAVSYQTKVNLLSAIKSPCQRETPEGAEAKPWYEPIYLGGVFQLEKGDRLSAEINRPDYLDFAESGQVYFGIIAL
Chain of Nuclear receptor ROR-gamma (Homo sapiens) (P51449 whole entry, looked up): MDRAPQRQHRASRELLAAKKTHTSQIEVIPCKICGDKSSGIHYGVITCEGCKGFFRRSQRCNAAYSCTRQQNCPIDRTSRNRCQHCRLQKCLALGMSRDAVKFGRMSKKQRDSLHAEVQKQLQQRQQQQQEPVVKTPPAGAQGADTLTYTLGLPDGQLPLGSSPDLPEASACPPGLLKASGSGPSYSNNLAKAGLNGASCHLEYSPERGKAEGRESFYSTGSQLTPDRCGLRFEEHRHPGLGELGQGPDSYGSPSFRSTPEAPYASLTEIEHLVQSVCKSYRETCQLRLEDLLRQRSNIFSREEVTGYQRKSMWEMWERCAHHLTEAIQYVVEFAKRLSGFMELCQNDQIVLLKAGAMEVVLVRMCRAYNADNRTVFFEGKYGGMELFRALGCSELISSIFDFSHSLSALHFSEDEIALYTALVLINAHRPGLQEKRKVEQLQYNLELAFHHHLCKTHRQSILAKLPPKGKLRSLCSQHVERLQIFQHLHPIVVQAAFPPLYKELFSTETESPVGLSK

CCCCCCCCC
inactive: Potency [1] | Potency [2] | Potency [3] | Potency [4] | activation [5] 0.0249% | max response [6] -0.317% | Potency [7] | outcome [8] | Potency [9] | max response [10] 3.15% | max response [11] 9.61% | Potency [12] | max response [13] 3.91% | outcome [14]

O=Cc1cccc(Br)c1
inactive: Potency [1] | Potency [2] | Potency [3] | Potency [4] | activation [5] 0.191% | max response [6] -2.07% | Potency [7] | outcome [8] | Potency [9] | max response [10] 0.536% | max response [11] 1.54% | Potency [12] | max response [13] 5.18% | outcome [14]

Cc1ccc(CO)cc1
inactive: Potency [1] | Potency [2] | Potency [3] | Potency [4] | activation [5] -1.15% | max response [6] 4.64% | Potency [7] | outcome [8] | Potency [9] | max response [10] -0.358% | max response [11] 9.52% | Potency [12] | max response [13] 4.72% | outcome [14]

CC1CCC2CC1C2(C)C (stereo not drawn)
inactive: Potency [1] | Potency [2] | Potency [3] | Potency [4] | activation [5] -0.275% | max response [6] -3.48% | Potency [7] | outcome [8] | Potency [9] | max response [10] 1.21% | max response [11] -8.03% | Potency [12] | max response [13] -2.72% | outcome [14]

O=C(O)c1ccccc1Cl
inactive: Potency [1] | Potency [2] | Potency [3] | Potency [4] | activation [5] -2.05% | max response [6] -0.83% | Potency [7] | outcome [8] | Potency [9] | max response [10] -0.91% | max response [11] -4.79% | Potency [12] | max response [13] 1.04% | outcome [14]

Cc1cccc(C)c1[N+](=O)[O-]
inactive: Potency [1] | Potency [2] | Potency [3] | Potency [4] | activation [5] -1.35% and 15.8% | max response [6] 0.937% and 0.387% | Potency [7] | outcome [8] | Potency [9] | max response [10] -4.95% and -2.18% | max response [11] -0.503% and 0.264% | Potency [12] | max response [13] 1.64% and 13.2% | outcome [14]

CO[Si](CCCNCCC[Si](OC)(OC)OC)(OC)OC
inactive: Potency [1] | Potency [2] | Potency [3] | Potency [4] | activation [5] -0.757% | max response [6] -5.87% | Potency [7] | outcome [8] | Potency [9] | max response [10] -1.66% | max response [11] 5.64% | Potency [12] | max response [13] 4.59% | outcome [14]

CC(C)N(C)C
inactive: Potency [1] | Potency [2] | Potency [3] | Potency [4] | activation [5] -0.41% | max response [6] -5.48% | Potency [7] | outcome [8] | Potency [9] | max response [10] 2.26% | max response [11] 6.47% | Potency [12] | max response [13] -2.95% | outcome [14]

c1ccc(Oc2ccccc2)cc1
inactive: Potency [1] | Potency [2] | Potency [3] | Potency [4] | activation [5] -0.267% and -0.51% | max response [6] -7.64% and 0.0496% | Potency [7] | outcome [8] | Potency [9] | max response [10] 5.45% and -9.72% | max response [11] -1.32% and 1.9% | max response [13] -0.536% and 5.2% | outcome [14]

CCCCCNCCCCC
inactive: Potency [1] | Potency [2] | Potency [3] | Potency [4] | activation [5] 0.294% and -0.372% | max response [6] -4.45% and 0.112% | Potency [7] | outcome [8] | Potency [9] | max response [10] -0.347% and -3.31% | max response [11] 0.935% and 1.64% | Potency [12] | max response [13] 7.61% and 1.33% | outcome [14]

ON=C1CCCCC1
inactive: Potency [1] | Potency [2] | Potency [3] | Potency [4] | activation [5] 0.388% | max response [6] 1.6% | Potency [7] | outcome [8] | Potency [9] | max response [10] 5.44% | max response [11] 1.04% | Potency [12] | max response [13] 3.07% | outcome [14]

CC(C)C=O
inactive: Potency [1] | Potency [2] | Potency [3] | Potency [4] | activation [5] 0.299% | max response [6] -0.412% | Potency [7] | outcome [8] | Potency [9] | max response [10] -2.28% | max response [11] -10.3% | Potency [12] | max response [13] 1.58% | outcome [14]

Cc1ccc(C)c(N)c1
inactive: Potency [1] | Potency [2] | Potency [3] | Potency [4] | activation [5] -0.892% | max response [6] 7.66% | Potency [7] | outcome [8] | Potency [9] | max response [10] 0.0142% | max response [11] -4.96% | Potency [12] | max response [13] -4.19% | outcome [14]

CC(C)N=C=NC(C)C
inactive: Potency [1] | Potency [2] | Potency [3] | Potency [4] | activation [5] -2.05% | max response [6] -2.65% | Potency [7] | outcome [8] | Potency [9] | max response [10] -1% | max response [11] 3.11% | Potency [12] | max response [13] 1.41% | outcome [14]

Nc1ccc(F)cc1F
inactive: Potency [1] | Potency [2] | Potency [3] | Potency [4] | activation [5] -1.74% | max response [6] 7.65% | Potency [7] | outcome [8] | Potency [9] | max response [10] -3.09% | max response [11] -2.02% | Potency [12] | max response [13] 3.66% | outcome [14]

CCCCCCCCN
inactive: Potency [1] | Potency [2] | Potency [3] | Potency [4] | activation [5] 1.65% | max response [6] -3.65% | Potency [7] | outcome [8] | Potency [9] | max response [10] 1.34% | max response [11] -5.63% | Potency [12] | max response [13] 0.0694% | outcome [14]
